Molecules are shown by their SMILES. Several values for one entry are separate records, joined by “and”; a condition that tells them apart may be missing. Equal values may be shown once.

For 1 compound, ΔTm results are on record in ChEMBL document CHEMBL4649984, “CBP30, a selective CBP/p300 bromodomain inhibitor, suppresses human Th17 responses” (Proc Natl Acad Sci U S A, 2015).

The target in assay [1] is Bromodomain-containing protein 4 (Homo sapiens) (UniProt O60885). The settings on record: Compound concentration 10.0 uM, Protein concentration 2.0 uM.
Assay [2] deals with T1, Transcription intermediary factor 1-alpha (Homo sapiens) (UniProt O15164).
T1 sequence (whole entry): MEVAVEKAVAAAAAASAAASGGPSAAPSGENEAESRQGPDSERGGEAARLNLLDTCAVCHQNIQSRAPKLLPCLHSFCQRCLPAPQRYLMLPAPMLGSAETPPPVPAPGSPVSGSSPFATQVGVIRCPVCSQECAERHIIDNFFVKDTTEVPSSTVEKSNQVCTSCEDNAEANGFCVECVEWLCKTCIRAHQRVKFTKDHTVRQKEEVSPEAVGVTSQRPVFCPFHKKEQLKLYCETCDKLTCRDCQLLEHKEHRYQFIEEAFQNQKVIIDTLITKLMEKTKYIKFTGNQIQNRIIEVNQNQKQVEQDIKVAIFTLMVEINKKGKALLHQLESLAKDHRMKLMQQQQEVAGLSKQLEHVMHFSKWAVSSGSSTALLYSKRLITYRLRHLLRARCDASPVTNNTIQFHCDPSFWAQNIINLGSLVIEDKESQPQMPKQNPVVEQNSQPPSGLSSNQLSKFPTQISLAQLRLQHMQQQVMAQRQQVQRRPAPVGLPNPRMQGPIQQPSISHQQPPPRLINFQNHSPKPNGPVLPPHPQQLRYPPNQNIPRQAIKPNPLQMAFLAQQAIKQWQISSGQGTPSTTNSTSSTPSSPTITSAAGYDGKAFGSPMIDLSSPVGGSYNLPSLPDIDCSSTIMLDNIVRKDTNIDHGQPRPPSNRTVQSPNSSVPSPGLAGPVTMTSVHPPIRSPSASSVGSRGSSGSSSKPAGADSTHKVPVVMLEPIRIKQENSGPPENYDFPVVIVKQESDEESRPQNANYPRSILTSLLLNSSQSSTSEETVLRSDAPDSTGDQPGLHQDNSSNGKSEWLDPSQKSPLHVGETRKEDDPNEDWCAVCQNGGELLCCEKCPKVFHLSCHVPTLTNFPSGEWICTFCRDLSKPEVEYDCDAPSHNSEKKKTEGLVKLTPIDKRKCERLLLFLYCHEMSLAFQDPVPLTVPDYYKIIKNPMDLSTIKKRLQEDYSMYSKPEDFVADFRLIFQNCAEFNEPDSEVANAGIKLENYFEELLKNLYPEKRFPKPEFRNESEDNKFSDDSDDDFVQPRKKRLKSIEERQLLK
The settings on record: Compound concentration 10.0 uM, Protein concentration 2.0 uM.

In general, ΔTm refers to the shift of the melting midpoint relative to a reference. As to `COc1ccc(CCc2nc3cc(-c4c(C)noc4C)ccc3n2C[C@H](C)N2CCOCC2)cc1Cl`, the ΔTm was 1.65 °C and 2.75 °C in assay [1]; 0.88 °C in assay [2].
